# HTT aggregate: mutant huntingtin aggregation inhibition; PC12 HttQ103-GFP aggregates, Acumen cytometry, 40 h; Potency, µM (doses to about 46.1 µM), inactives show top-dose activity change, negative = inhibition, actives largely listed as inhibitors; 220,000 compounds, 1.1% hits; also: potency is read from the fitted curve at half-maximal effect; % is scaled to controls: 0 for no effect and ±100 for the full control effect; nearly all actives have a fitted effect of over 60% in size
#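 Multiplexed with ATP-based cell death, this channel scores GFP aggregates in PC12 cells expressing inducible HTTex1-Q103-GFP. Induction used 100 nM tebufenozide; compounds were tested in concentration series.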
# ALDH1A1 inh: blocks purified human ALDH1A1 activity. Purified ALDH1A1, NADH fluorescence, propionaldehyde substrate. Potency, µM (highest dose often 75.3 µM), for inactives: at the highest dose activity, negative = inhibition, hits mostly inhibitors. 220,000 compounds, 7.3% hits; active = well fitted inhibition curve with a large enough effect, not every such curve was filed as active; inconclusive = small, poorly fitted or top-dose-only effect, or another doubt; inactive = no such curve, though single readings can be large or run the other way;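 also: potency is read from the fitted curve at half-maximal effect; plate controls were no enzyme wells and a reference inhibitor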
# RGS12 GoLoco inh: blocks human Gai1 binding to RGS12 GoLoco peptide, red readout | P63096 | Gai1:RGS12 GoLoco peptide FP, rhodamine, 10 min | Potency, µM (top dose mostly 61.6 µM), without a hit: at the highest dose activity, negative = inhibition, actives largely listed as inhibitors | 230,000 compounds, 0.44% hits; active = well fitted inhibition curve with a large enough effect, not every such curve was filed as active; inactive = no such curve, though single readings can be large or run the other way; also: potency is read from the fitted curve at half-maximal effect; % is scaled to controls: 0 for no effect and ±100 for the full control effect; nearly all actives have a fitted effect of over 30% in size
# Target sequence (P63096 whole entry, looked up): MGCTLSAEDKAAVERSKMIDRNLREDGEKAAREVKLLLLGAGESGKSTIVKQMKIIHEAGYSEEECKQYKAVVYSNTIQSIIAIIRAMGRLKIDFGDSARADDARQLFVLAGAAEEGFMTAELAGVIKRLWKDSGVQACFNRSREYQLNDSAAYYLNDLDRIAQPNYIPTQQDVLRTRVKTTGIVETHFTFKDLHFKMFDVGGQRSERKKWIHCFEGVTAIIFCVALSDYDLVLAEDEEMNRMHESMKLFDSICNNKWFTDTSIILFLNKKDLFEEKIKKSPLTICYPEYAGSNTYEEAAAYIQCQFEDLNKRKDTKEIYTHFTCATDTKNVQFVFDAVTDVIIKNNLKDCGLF
# HTT ATP protect: cytoprotection in Huntington HTT-Q103 PC12 cell model | 230,000 compounds, 0.14% hits | PC12 HTT-Q103 induced, cytoprotection, ATP luminescence, 40 h | Potency, µM (titrated, usually from 56.4 µM), for inactives: cytoprotection (ATP increase), usual class: activators | AID 1471; also: potency is read from the fitted curve at half-maximal effect; % of control where 0% means no effect; nearly all actives have a fitted effect of over 45% in size
#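 Quantitative HTS on tebufenozide-induced (100 nM) PC12 cells expressing HTTQ103 exon 1–GFP; compounds tested as a concentration series; survival measured via cellular ATP.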
# PNC inhibitor: inhibitors of perinucleolar compartment assembly. PC3M PTB-GFP, PNC prevalence imaging, 16 h; active compounds read low. activity change (PNC), negative = inhibition, % at 10 µM. 140,000 compounds, 3.1% hits;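 active = readout at or below -70, meaning at least 70% loss of cells showing the perinucleolar compartment, a nuclear body marking cancer cells; inconclusive = readout between -30 and a set limit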;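 also: plate controls were DMSO wells for no effect and camptothecin positive control wells for full effect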
#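 Compounds are pinned in duplicate onto adhered PC3M cells stably expressing GFP-tagged PTB and incubated 16 h at 37 C. Cells are then fixed, nuclei stained with Hoechst, and PNC-positive cells counted.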
# HPGD block: inhibitors of human 15-hydroxyprostaglandin dehydrogenase (HPGD). 150,000 compounds, 4.3% hits. AID 894. P15428. Potency, µM, for inactives: top-dose activity change, negative = inhibition, most hits filed as inhibitors. purified HPGD, NADH fluorescence kinetic, PGE2 substrate; active = well fitted inhibition curve with a large enough effect, not every such curve was filed as active; inconclusive = small, poorly fitted or top-dose-only effect, or another doubt; inactive = no such curve, though single readings can be large or run the other way; also: potency is read from the fitted curve at half-maximal effect; % is scaled to controls: 0 for no effect and ±100 for the full control effect
# Target sequence (P15428 whole entry, looked up): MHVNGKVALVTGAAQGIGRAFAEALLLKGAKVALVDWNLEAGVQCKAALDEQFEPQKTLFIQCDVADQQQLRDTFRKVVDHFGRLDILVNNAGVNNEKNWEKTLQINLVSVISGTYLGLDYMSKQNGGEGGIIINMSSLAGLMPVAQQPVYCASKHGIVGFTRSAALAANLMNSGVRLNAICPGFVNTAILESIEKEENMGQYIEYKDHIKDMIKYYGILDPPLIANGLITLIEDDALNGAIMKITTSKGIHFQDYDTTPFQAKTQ
#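 NADH formation kinetics: reaction with 30 uM PGE2 and 1 mM NAD+ (final), 20 nM enzyme, Tris-HCl pH 8 with Tween 20, after 15 min compound preincubation at room temperature. Fluorescence change, last versus first of five reads.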
# An asterisk follows results filed as active; ? = inconclusive; . = no result shown; ! = repeats disagree; [ ] = dose if it differs, or a comment. Sampled rows, rich in hits. Any-hit rate of the full collection: about 11%. Unless noted, calls follow the shape of the dose curve; as a rule, active = well fitted curve in the direction sought with a large enough effect; inconclusive = small, poorly fitted or top-dose-only effect, or another doubt; inactive = no such curve, though single readings can be large; an effect the other way counts as inactive or inconclusive.
SMILES,HTT aggregate,ALDH1A1 inh,RGS12 GoLoco inh,HTT ATP protect,PNC inhibitor,HPGD block
CC(=O)c1cc(C#N)c(Oc2cc(C)cc(C)c2)nc1C,11%,6%,0%,-7%,-114*,-7%
CCCCc1ccc(NC=C2C(=O)OC3(CCCCC3)OC2=O)cc1,?,?,2%,-21%,20,-7%
CC(=O)OCc1cc(-c2nn(C)c(=O)c3ccccc23)ccc1C,-22%[9.22 µM],-4%,7%,-25%[10 µM],.,.
O=C(CNC(=O)c1cccs1)NCC(=O)OCc1c(Cl)cccc1Cl,7%,5%,-5%,-18%,81,-8%
CC1(C)CC(=O)C(C=Nc2ccc(O)c(N=CC3=C(O)CC(C)(C)CC3=O)c2)=C(O)C1,-19%,1.1µM*,15%,19%[10 µM],.,.
O=C(O)[C@@H](c1ccccc1)[C@@H](C(=O)O)c1ccccc1,.,-1%[13.5 µM],3%[14.2 µM],-8%[10 µM],.,-6%
CCOC(=O)c1cc(C(=O)OCC)c(=O)[nH]c1C,-8%,?,-11%,.,16,-28%
COc1cc(OC)cc(C(=O)NNC(=O)CCc2ccccc2)c1,6%[9.22 µM],-5%,7%,2%[10 µM],.,.
O=C(Nc1cccc(O)c1)N1CCOCC1,2%,-3%,-14%,-7%[10 µM],-100*,-9%
CCOC(=O)C1=C(C)N[C@@]2(O)c3ccccc3C(=O)[C@@]12O,-23%,32µM*,8%,-1%[10 µM],38,-7%
C/C(=N\Nc1ccc(C(=O)O)cc1)c1nc2ccccc2n1C,22%,5%,2%,-1%[10 µM],-14,16µM*
COCCOC(=O)c1c(C)oc2ccc(NS(=O)(=O)c3ccccc3)cc12,-8%,20µM*,6%,3%[10 µM],24,-15%
CS(=O)(=O)Nc1ccc([N+](=O)[O-])cc1Oc1ccccc1,-35%,-1%,3%,?,?,-12%
Cc1ccc(S(=O)(=O)OCC(=O)O)cc1,.,-6%[13.5 µM],2%[14.2 µM],11%[10 µM],.,-1%
Cc1ccc(NC(=O)COc2ccc(CCO)cc2-n2nc3ccccc3n2)cc1C,20%,?,-10%,1%[1.9 µM],-25,?
COc1cc(NC(=S)Nc2ccc(Br)cc2Cl)c(OC)cc1Cl,-2%,28µM*,4%,45%[10 µM],-23,-27%
CN(C)Cc1cc(O)c(O)c(CN(C)C)c1,.,-1%[13.5 µM],-35%[14.2 µM],-4%[10 µM],.,-2%
CCOC(=O)c1sc(/N=C/N(C)C)c(C(=O)OCC)c1C,-6%,1%,-6%,-9%,-82*,-12%
Cc1ccc(/C(O)=C2/C(=O)C(=O)N(CCN3CCOCC3)C2c2ccccn2)cc1 (stereo not given),?,?,-14%,-17%,-19,-6%
CC1(C)CC(=O)C=C(Nc2ccccn2)C1,-8%,8.9µM*,-6%,7%[10 µM],?,-23%
COC(=O)c1ccc2c(=O)n(CC3CCCO3)c(SCC(=O)Nc3ccccc3OC)nc2c1 (stereo not given),15%,14µM*,7%,-7%,?,-12%
O=C(NCCCc1ccccc1)c1ccccc1O,10µM*,?,-15%,-12%[10 µM],13,?
O=C(/C=C/c1ccccc1Cl)Nn1cnc2ccccc2c1=O,?,6%,1%,?,22,-14%
CC1(C)Cc2ccccc2C(CSc2ccccc2C(=O)O)=N1,17%[9.22 µM],40µM*,0%,25%[10 µM],.,.
CCN(CC)S(=O)(=O)c1cccc(-c2nnc(SC(C)C#N)n2Cc2ccccc2)c1 (stereo not given),-12%,7.9µM*,12%,-26%,5,-1%
SMILES,HTT aggregate,ALDH1A1 inh,RGS12 GoLoco inh,HTT ATP protect,PNC inhibitor,HPGD block
O=C(c1ccccc1)c1nc2ccccc2n(CCCn2c(=O)c(C(=O)c3ccccc3)nc3ccccc32)c1=O,?,11µM*,8%,-12%,?,-2%
COc1ccccc1-n1cnc2cc(C(=O)NC3CCCC3)ccc21,?,3%,19%,11%[10 µM],10,16µM*
Cc1ccc([N+](=O)[O-])cc1S(=O)(=O)N(C(=O)c1ccncc1)c1ccc2oc3c(c2c1)CCCC3,18µM*,0%,-11%,11%[10 µM],61,-21%
Cc1ccc(CN(CC(=O)N/N=C/c2ccco2)S(=O)(=O)c2ccc(C)cc2)cc1,-8%,0%,10%,17%,7,-7%
Cc1ccc(S(=O)(=O)N(C)c2ccc(C(=O)N3CCc4ccccc4C3)cc2)cc1,?,1%,13%,-73%,.,.
O=C(Nc1ccc(N2CCCC2)c(Cl)c1)c1cccnc1,-13%,8.9µM*,57%,30%[10 µM],252,-26%
CC(C)(C)c1ccc(O)c(CN(Cc2c(O)ccc3ccccc23)C2CCCCC2)c1,.,?,-1%[14.2 µM],0%[10 µM],.,-15%
CN(c1ccccc1)P(=O)(N(C)c1ccccc1)N(C)c1ccccc1,?,0%,13%,-23%,.,.
CC(=O)/C(C#N)=C1\NC(=O)C(Cc2ccc(C)c(C)c2)S1 (stereo not given),?,-10%,-10%,-50%,-108*,-17%
O=C(NCCO)C(=O)c1c(-c2ccccc2)cc2ccccn12,10%,0%,13%,-18%,.,.
C=CCn1c(SCc2nc3sc(C(=O)O)c(C)c3c(=O)[nH]2)nnc1-c1ccc(C(C)(C)C)cc1,0%[9.22 µM],20µM*,18%,1%[10 µM],.,.
COc1ccc(C(=O)/C=C2/c3ccccc3CC(C)(C)N2C)cc1OC,?,24µM*,-5%,3%[10 µM],-3,-10%
COc1cc(/C=N/NC(=O)c2nc(-c3ccccc3)n(-c3ccccc3)n2)ccc1O,-6%,-1%,9%,-1%[10 µM],44,-20%
C[C@@]12CCC(=O)C=C1CC[C@H]1[C@@H]2[C@@H](O)C[C@]2(C)[C@@H]1CC[C@@]2(O)C(=O)COC(=O)C1CCCC1,.,.,.,-16%[10 µM],.,.
COCCCNC(=S)Nc1ccccc1[N+](=O)[O-],?,22µM*,9%,-89%[10 µM],.,.
COc1ccccc1NS(=O)(=O)c1cc(NC(=O)CCC2CCCC2)ccc1N1CCOCC1,?,16µM*,78%,-8%,.,.
Cc1nc(SCC(=O)NC(=O)NCc2ccco2)nc(C)c1C,-1%,-7%,6%,7%[10 µM],.,.
CN(C)c1ccc(C(=S)N2CCN(Cc3ccccc3)CC2)cc1,-3%[9.22 µM],32µM*,-10%,1%[10 µM],.,.
[O-][N+]1=c2ccc(Nc3ccccc3)cc2=NC12CCCCC2,?,3.5µM*,10%,-109%,1,-20%
COc1cccc(-c2cncnc2NCCc2c[nH]c3ccc(OC)cc23)c1,.,?,-50%,3.2µM*,.,.
Cc1ccc(NC(=O)CC2=NC(=O)C(CC(=O)Nc3ccccc3C)S2)cc1 (stereo not given),28%,?,7%,.,.,.
COc1cccc(/C=C/C(=O)O)c1C(C)C,.,-3%,-3%,-15%,.,-15%
Cn1nnnc1SCC1=C(C(=O)O)N2C(=O)C(NC(=O)C3CC3c3ccccc3)C2SC1 (stereo not given),2%,10µM*,-2%,-6%,.,.
N#Cc1cccc(-c2ccc3ncnc(NC4CCNCC4)c3c2)c1,.,-12%,-3%,-43%,.,.
